Source: PubChem (National Center for Advancing Translational Sciences (NCATS))
Pf Dd2 inh = blocks in vitro growth of P. falciparum Dd2. P. falciparum Dd2 growth, SYBR Green, 72 h. actives 4.3% (n = 120,000). AID 1347417. Potency, µM (series often up to 28.9 µM), for the others: at the top dose activity, negative = inhibition, most hits filed as inhibitors; active means well fitted inhibition curve with a large enough effect;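 further: plate controls were DMSO vehicle for no effect and reference drug for full effect; nearly all actives have a fitted effect of over 65% in size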
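Readout: SYBR Green fluorescence, 485 nm excitation, 535 nm emission, after ~16 h lysis at 37C. Before that, Dd2-infected red cells (2.5% hematocrit) grew 72 h with compound, 29 uM top final concentration.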
An asterisk follows results filed as active; i = inactive; [ ] = dose if it differs, or a comment. This excerpt belongs to a sample that is enriched for hits. Potency means the concentration at half of the fitted maximal effect.

SMILES	Pf Dd2 inh
CC(C)c1nnc(C2CN(C(=O)COc3ccc(Cl)cc3)CC23CCOCC3)o1 (stereo not drawn)	-5%
Cc1nn(C)c2nc(-c3ccccn3)nc(NCC(c3ccco3)N(C)C)c12 (stereo not drawn)	8.9µM*
COc1cccc(Nc2ccc3c(n2)C(C)(C(=O)NC(C)C)CN(C)C3)c1 (stereo not drawn)	2.5µM*
O=C(C1CCCC1)N1Cc2ccccc2CC2(CCN(CC3CCOCC3)C2)C1 (stereo not drawn)	7.1µM*
O=C(NCC(c1ccc2c(c1)OCO2)N1CCN(c2ccc(F)cc2)CC1)c1cccc([N+](=O)[O-])c1 (stereo not drawn)	-16%
COc1ccc(CC(=O)NCC(c2cccs2)S(=O)(=O)c2ccc(F)c(C)c2)cc1 (stereo not drawn)	i
COc1ccc(OC)c(NC(=O)CC2CCCN(c3cnn(C)c(=O)c3)C2)c1 (stereo not drawn)	-8%
Cc1cccc(-n2c(-c3ccco3)nc3c(cnn3-c3ccc(F)cc3)c2=O)c1	i
NC(=O)c1cc[nH]c1C1CCCN(C(=O)NC2CCCCC2)C1 (stereo not drawn)	5%
COc1ccc(-c2cn3cccnc3n2)cc1NC(=O)Nc1cc(C)ccc1C	11µM*
CCn1nccc1C(=O)N1CCN(Cc2ccc(=O)n(C)c2)CC1	17%
COC(=O)[C@@H](C)NC(=O)[C@H]1CN(C(=O)c2cccnc2)CCN1C(C)=O	12%[44.1 µM]
Cc1nn(-c2ccc(C(C)(C)C)cc2)c(C)c1[C@@H]1C=C[C@@H](NC(=O)c2cccs2)C1	-7%[44.1 µM]
Cc1cc(=O)n(CC(=O)Nc2ccc(C)c(Cl)c2)c(N2CCC(C)CC2)n1	-22%
CN1CCN(C(=O)C2CCCN(C3CCN(c4cc(C#N)ccn4)CC3)C2)CC1 (stereo not drawn)	-21%
CC(C)(C)C(=O)N[C@H]1C[C@@H](Cc2cc(COc3ccccc3)on2)C1(C)C	-7%[44.1 µM]
COCCc1noc(C2CN(C(=O)C(C)C)C2)n1	11%
Cc1nn(-c2ccccc2)c(C)c1[C@@H]1C=C[C@@H](NC(=O)CC(C)(C)CC(=O)O)C1	-4%[44.1 µM]
COc1ccc(C(=O)NCCc2ncc(C)n2CC2CC2)cn1	8%
COc1ccccc1NC(=O)CSC1=Nc2ccccc2C2=NC(CC(=O)NCc3ccccc3)C(=O)N12 (stereo not drawn)	97%
c1ccc2c(c1)CC(Cc1nc(C3CCOC3)n[nH]1)C2 (stereo not drawn)	-2%
Cc1ccc(-n2c(C3CCN(C(=O)Cc4ccccc4Cl)CC3)n[nH]c2=O)cc1	-17%
Cc1nc(-c2c3n(c(=O)n(CC(=O)Nc4ccccc4F)c2=O)CCCCC3)no1	18%
O=C(Nc1sc2c(c1C(=O)Nc1ccc(Cl)cc1)CCCC2)c1cccs1	5%
Cc1ccc(-c2[nH]c3ccccc3c2SCCNC(=O)c2ccc(S(=O)(=O)N3CCOCC3)cc2)cc1	10µM*
SMILES	Pf Dd2 inh
CCN1CCN(c2ccc(-c3nc(CCCc4ccccc4)no3)cn2)CC1	10µM*
O=C1CCCCC(CNC(=O)c2nccc3ccccc23)N1 (stereo not drawn)	33%
Cc1nn2c(c1-c1cccnc1N1CCOCC1)N(C(=O)C(C)C)CCC2	-18%[44.1 µM]
COCC(=O)NC[C@@H]1C=C(C)[C@H](CC(=O)NC2CCCC2)C[C@H]1C(C)C	10%[44.1 µM]
CCCC1c2nccn2CCCN1C(=O)c1ccoc1C (stereo not drawn)	-1%
Cc1ccc(-n2ncc(C(=O)N3CCN(c4ccccc4F)CC3)c2C2CCN(C(=O)OC(C)(C)C)CC2)cc1C	3%
COc1ccc(-c2nc(C3CC3)nc3c2CCN(Cc2ccc(F)cc2)CC3)cc1	7.1µM*
CCc1cccc(NC(=O)N2c3ccccc3CC2c2nc(CCOC)no2)c1 (stereo not drawn)	i[5.79 µM]
O=C1NC2(CCN([S+](=O)([O-])c3ccccc3)C2)COc2ccccc21 (stereo not drawn)	6%
COc1ccc(-c2[nH]ncc2C(=O)NCc2cccc(OC)c2)cc1	22%
O=C(c1ccc2c(c1)OCO2)N1C2CCC1CN(Cc1cccnc1)C2	0%
Cc1noc(C)c1-c1ccc2c(n1)CN(CCOc1ccccc1)C(=O)CO2	i
CC[C@H]1CN(Cc2ccncc2)CC[C@H]1CC(=O)N1CCC(C(=O)OC)CC1	8%[44.1 µM]
O=C(c1cccnn1)N1C[C@H]2CN(C3CCOCC3)C[C@@]2(C(=O)O)C1	-8%
Cc1ccc(-c2cnc([C@@H]3COCCN3Cc3cnc[nH]3)[nH]2)cc1	i
FC(F)(F)CN1C2CCC1CN(c1nncc3ccccc13)C2	-21%
CN1CCc2[nH]nc(C(=O)N3CCC4(CC3)c3nc[nH]c3CCN4C)c2C1	-2%
CN(CC(=O)N1CCC(CCOc2ccccc2F)C1)S(=O)(=O)c1ccc2c(c1)oc(=O)n2C (stereo not drawn)	-22%
O=C(NCC1CN(Cc2cccnc2)CC12CN(c1ccccc1)C2)C1CC1 (stereo not drawn)	i
CCCc1ccc(S(=O)(=O)N(C)CC2CCOCC2)cc1	i
CCOc1ccc(NC(=O)CSc2nc(-c3cccc(Cl)c3)nc3c2Cc2c(CO)cnc(C)c2O3)cc1	7%
